# Test results published in PubChem BioAssay (NCI).
# Where “and” joins values, the source holds several entries; their conditions need not be identical. Equal values may be shown once. Compounds without any hit were thinned out: in the full panel of roughly 83,000, 20% have a hit.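 Cells were grown in 96-well plates and exposed to the test compound at a single concentration for 48 hours; results are reported as percent growth, with values below 10 considered active.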 A number with no mark means an inactive call. Calls of active or inactive are those of the source.
# Tested on: MDA-MB-468 breast
# Assay: NCI-60 one-dose screen, 48 h (100 = growth as untreated, 0 = no growth, -100 = all killed)
# Conditions: 10 µM unless noted
row,Structure (SMILES),growth
1,CCCCCCCCOC(=O)C(C)OC(=O)OCCOCCOC(=O)OC(C)C(=O)OCCCCCCCC (stereo not given),98.6%
2,O=C1c2c(c3c4cc(Br)ccc4[nH]c3c3ccc4ccccc4c23)C(=O)N1CCN1CCCCC1,15%
3,NC(N)=N/N=C(/c1ccccc1)c1ccccc1F,29.1%
4,COc1cc(-c2nc(SC(C)C)n(C(C)C)c(=O)c2C#N)ccc1OCc1ccccc1,66.8%
5,CCCC(=O)Oc1ccc(/C(=C(\C)c2ccccc2)c2ccc(OCCN(CC)CC)cc2)cc1,62.4%
6,CC(=O)N[C@@H](CNC(=O)c1cc(NC(=O)c2cc(NC(=O)c3cc(NC(=O)c4nccn4C)cn3C)cn2C)cn1C)CC(=O)Nc1cn(C)c(C(=O)Nc2cc(C(=O)Nc3cc(C(=O)Nc4cc(C(=O)NCCCN(C)CCCNC(=O)c5cccc(C(=O)O)c5)n(C)c4)n(C)c3)n(C)c2)n1,71.5%
7,Clc1ccc(-c2nc3ccccc3s2)cc1Cl,110%
8,O=C(Nc1ccccc1)Nc1ccc(C(=O)/C=C/c2ccc(N3CCCC3)cc2)cc1,17.3%
9,Nc1ccccc1SC(CC(=O)c1ccccc1)c1ccc([N+](=O)[O-])cc1 (stereo not given),93.4% and 81.8%
10,COc1ccc(C(=O)c2cc(C)c(OC)c(C)c2)c(OC)c1NC(C)=O,12.4%
11,O=C(c1ccc(-c2nc(CSc3nc4ccccc4s3)no2)cc1)N1CCSCC1,4.1% (active)
12,CCN(CC)CCN(CCN(CC)CC)c1ccccc1,92%
13,C/C(=C\c1cc(Cl)ccc1OCC(=O)O)[N+](=O)[O-],112%
14,CC(=C(c1ccc(OCCCN(C)C)cc1)c1ccc(OCCCN(C)C)cc1)c1ccc(Cl)cc1,80%
15,O=C1NC(=O)/C(=C/c2c(-c3ccccc3)nc3sc(COc4ccccc4)nn23)S1,98.9%
16,O=C1/C(=C/c2ccc(O)cc2)COc2ccc(-c3ccccc3)cc21,65%
17,O=C(/C=C/c1cccc(Cl)c1)c1ccccc1,82.8% and 74.6%
18,O=C(CSc1nc2ccccc2c(=O)n1-c1ccccc1)Nc1ccc(-c2nc3ccc([N+](=O)[O-])cc3[nH]2)cc1,81.5%
19,COc1cc(OC)c(NC(=O)n2ncc3cc(Nc4ncnc5ccccc45)ccc32)cc1Cl,-5.26% (active)
20,CN1CCN(c2nc3scc(-c4ccccc4)c3c(=O)[nH]2)CC1,98.1%

row,Structure (SMILES),growth
1,COc1cc(OC)c(/C=C/C(=O)c2c(OC)cccc2OC)c(OC)c1,-15.6% (active)
2,ClC1=C(Cl)C(Cl)=C(Cl)C1=Cc1ccc(Cl)cc1,45.3%
3,Brc1ccc(Nc2nc3ccccc3nc2Nc2ccc(Br)cc2)cc1,-48.6% (active)
4,CCc1ccc(OCc2ccccc2C(=O)Nc2ccc3nc(C)cc(N)c3c2)cc1,-58.4% (active)
5,N/C(=N\N=C\c1cc2ccccc2[nH]1)N/N=C/c1cc2ccccc2[nH]1,107%
6,O=C(/C=C\c1ccc2c(c1)OCO2)/C=C/c1ccc2c(c1)OCO2,20.3%
7,COc1ccc(CCN2CCCN3C2=Nc2ccccc2S3(=O)=O)cc1,5.24% (active)
8,COc1cc2nc(-c3ccc(C(F)(F)F)cc3)cc(OCCCNCC3CCCO3)c2cc1OC (stereo not given),14.2%
9,NC(=O)C1CC2C=CC1C2 (stereo not given),109%
10,O=C(/C=C/c1ccc[nH]1)c1ccc(-n2ccc(C(F)(F)F)n2)cc1,90.3%
11,CC(C)OCCCNCC(=O)Nc1ccc(S(=O)(=O)c2ccc(NC(=O)CNCCCOC(C)C)cc2)cc1,92.7%
12,Cc1ccc(-c2nn(CC(=O)N3CCOCC3)c(N)c2C#N)cc1,104%
13,COc1ncc(-c2ccc3nccc(C#CCN4CCN(S(C)(=O)=O)CC4)c3c2)cc1NS(=O)(=O)c1ccc(F)cc1F,-67% (active)
14,Cc1nc(NC(=O)COc2ccc(/C=C3\Cc4ccc(Cl)cc4C3=O)cc2)sc1C,112%
15,Oc1c(C(Nc2ccccc2)c2ccccc2)ccc2cccnc12 (stereo not given),17.8%
16,O=C(Nc1ccc(F)cc1F)c1cc(I)ccc1O,-1.05% (active)
17,CCN(CC)Cc1cc(Nc2c3ccc(Cl)cc3nc3ccc(OC)cc23)ccc1O,60.5%
18,CCn1cc(C2NC(=O)c3ccccc3N2)c2cccc(C)c21 (stereo not given),17.9%
19,Cc1nn(-c2ccccc2)c(N)c1N=C1NC(=O)/C(=C/c2ccc(Br)cc2)S1,86.6%
20,CCC(=O)c1c(C)[nH]c(C)c1C,54.4%
